Experimental data as given in ChEMBL document CHEMBL3988442, “University of Dundee, Small-Polar-MMV Screening Library” (2021).
The whole screen tested about 53,000 compounds, of which about 900 (1.7%) showed an effect of 50% or more. What follows is part of a selection rich in strong results, with near analogues and random picks from the rest.

These compounds were tested on Mycobacterium tuberculosis (assay: Cornell - Phenotypic assay to identify agents that inhibit growth of Mycobacterium tuberculosis). Conditions: 10 mM as filed; unlikely as a test dose.
Assay type: functional
Design: scale not given: direction of the effect not stated beside the values
For `CCCS(=O)(=O)N1CC(=O)N(Cc2cccc(OC)c2OC)CC(O)C1` (stereo not drawn), the “Percent Effect” value was 0.4174%. In the case of `Cc1ccc(C(=O)N2CC(=O)N(Cc3ccco3)CC(O)C2)cc1` (stereo not drawn), the “Percent Effect” value is reported as 7.151%. With `Cc1cc(-c2cnc(N3CCCCCC3)nc2-c2cccnc2C)on1` the “Percent Effect” value was 62.64%. `COc1ccc(C(=O)NCCC(N)=O)c(I)c1` was tested, and the “Percent Effect” value was -0.6619%. In the case of `Cc1nc(Nc2nncs2)cc(C2CCCN2C)n1` (stereo not drawn), the “Percent Effect” value is reported as -51.01%. In the case of `c1ccc(CN2CCC(CCNc3ncnc4c3CCNCC4)C2)cc1` (stereo not drawn), the “Percent Effect” value is reported as 21.24%. In the case of `CC(=O)N1CCC[C@@H](NCc2ccc(F)cc2)[C@@H]1c1ccc(C)s1`, the “Percent Effect” value is reported as 1.669%. For `CS(=O)(=O)N1CCN(C(=O)c2cncs2)CC(C(N)=O)C1` (stereo not drawn), the “Percent Effect” value was 53.86%. `Cc1cc2c(cc1Cl)C=CC1(CCN(C(=O)N3CCOCC3)CC1)O2` was tested, and the “Percent Effect” value was 23.79%. For `Cc1cc(NCc2cccc(C#N)c2)ccc1Br`, the “Percent Effect” value was 50.78%. `COCCC(C)NC(=O)c1cc(Br)c2c(c1)OCCO2` (stereo not drawn) was tested, and the “Percent Effect” value was 13.03%. With `c1cc(CN2CCCC2c2noc(C3CC3)n2)on1` (stereo not drawn) the “Percent Effect” value was -61.35%. `Cc1nc(N)cc(N2CCCC(COc3cccc(F)c3)C2)n1` (stereo not drawn) was tested, and the “Percent Effect” value was 43.67%. In the case of `c1ncc(CN2CC(Cc3nccc4cc[nH]c34)C2)cn1`, the “Percent Effect” value is reported as 24.55%. With `CCNC(=O)[C@@H]1C[C@H](NC(=O)Cn2ccnc2)CN1Cc1ccsc1` the “Percent Effect” value was 104.2%. With `Cc1nn(C)cc1-c1cc(C(=O)NCC(C)(C)c2ccc(F)cc2)n[nH]1` the “Percent Effect” value was 61.27%. For `Cc1[nH]nc2ncc(C(=O)N3CCCC3c3noc(C(C)C)n3)cc12` (stereo not drawn), the “Percent Effect” value was 24.5%. For `COc1cccc(OC2CN(C(=O)c3ccnc(OC)c3)C2)c1`, the “Percent Effect” value was 17.3%. `Cn1cnc2c1CCN(CCS(=O)(=O)c1ccc(Cl)cc1)C2` was tested, and the “Percent Effect” value was -6.56%. With `CCc1nccn1C1CCCN(C(=O)c2c(C)nsc2NC)C1` (stereo not drawn) the “Percent Effect” value was -1.736%. With `Cc1ccc(-c2cc(C(F)(F)F)nc(N3CCOCC3)n2)s1` the “Percent Effect” value was 4.079%. For `Cc1nc(N2CCCC2)nc2c1CCN(Cc1nccn1C)CC2.O=C(O)C(F)(F)F`, the “Percent Effect” value was 0.1901%. `CC(Oc1ccccc1C(F)(F)F)C(=O)NS(=O)(=O)C(C)C` (stereo not drawn) was tested, and the “Percent Effect” value was 54.22%. For `NC(=O)c1ccc(OCC(=O)N2CCCC2c2ccc[nH]2)cc1` (stereo not drawn), the “Percent Effect” value was -7.16%. In the case of `c1ccn(Cc2nnc3n2CCCN(c2cnccn2)C3)c1`, the “Percent Effect” value is reported as -17.01%. With `COc1c(CNCc2nnc3n2CCCCC3)c(C)nn1C.Cl` the “Percent Effect” value was 31.65%. In the case of `Cc1cc(C)n(C2CCCN(C(=O)c3ccc(N(C)C)nc3)C2)n1` (stereo not drawn), the “Percent Effect” value is reported as -19.67%. In the case of `CN(C)CCCNCCC(Cc1ccccc1)C1CCOC(C)(C)C1.O=C(O)C(=O)O` (stereo not drawn), the “Percent Effect” value is reported as 18.5%. For `CC(C)c1cc(C2CCCN2C(=O)c2cn3ccsc3n2)no1` (stereo not drawn), the “Percent Effect” value was 31.59%. For `O=C(COc1coc(CN2CCCCC2)cc1=O)c1ccc(Cl)cc1`, the “Percent Effect” value was 53.44%. For `CCc1cc(O)n2nc(C3CCN(C(=O)c4ccccn4)CC3)cc2n1`, the “Percent Effect” value was 37.19%. For `Oc1ccc(N2CCN(Cc3cc4c(cc3Br)OCCO4)CC2)cc1`, the “Percent Effect” value was 104.9%. With `Cc1nc(CNCC2CCCN2c2cccnn2)oc1C` (stereo not drawn) the “Percent Effect” value was 5.973%. `COc1cc(C#N)ccc1OC12CCCN(CC1)C2` (stereo not drawn) was tested, and the “Percent Effect” value was 14.23%. `O=C(Nc1cnc(Oc2ccccc2)nc1)C1CC1` was tested, and the “Percent Effect” value was 23.36%. With `CCCn1nnnc1CN(C)C(C)c1ccc(C)cc1` (stereo not drawn) the “Percent Effect” value was 18.09%. With `COC(=O)N1CCN2C[C@H](CO)[C@@H](c3ccccc3)[C@H]2C1` the “Percent Effect” value was 9.303%. In the case of `CCCn1nnnc1CN(c1ccc(C)cc1)C(C)C`, the “Percent Effect” value is reported as 13.52%. For `Cc1nc(C)c(C(=O)N2CCc3ccc(F)cc3C2C)o1` (stereo not drawn), the “Percent Effect” value was 37.91%. `C1CC(CN2C[C@H]3CC[C@@H]2CN(Cc2noc(C4CCCC4)n2)C3)C1` was tested, and the “Percent Effect” value was 50.34%. For `Cc1cc(N2CCOCC2)ccc1NC(C)c1nc(C(C)C)no1` (stereo not drawn), the “Percent Effect” value was 72.08%. With `COc1cccc(N2CCN(Cc3ccc4[nH]ccc4c3)CC2=O)c1` the “Percent Effect” value was 56.6%. With `CCc1nnc2n1CCN(Cc1nnc(-c3occc3C)o1)C2` the “Percent Effect” value was -3.481%. With `Cc1nc(NCc2ccccc2)cc(C(C)Cn2nc(C)c(C)c2C)n1` (stereo not drawn) the “Percent Effect” value was 27.52%. In the case of `CCC(O)CNc1ccc(-c2nc(CC(C)C)no2)cn1` (stereo not drawn), the “Percent Effect” value is reported as 50.96%. With `CCOc1cccc(COC(=O)c2ccc(F)cn2)n1` the “Percent Effect” value was 26.62%. With `CCC(CO)NCc1ccc(-c2ccc(F)c(Cl)c2)o1.Cl` (stereo not drawn) the “Percent Effect” value was 48.48%. `COCCCNC(=O)C(C)n1nc(-c2ccco2)cc(N)c1=O` (stereo not drawn) was tested, and the “Percent Effect” value was 37.24%. In the case of `COc1ccc(CN2CCC3(CC2)CCN(CC2CC2)C3=O)cc1.O=C(O)C(F)(F)F`, the “Percent Effect” value is reported as 6.492%. For `CN(C)c1ncc(CN2CCC(O)(c3ccccc3F)CC2)cn1.O=C(O)CC(O)(CC(=O)O)C(=O)O`, the “Percent Effect” value was 6.266%. `COc1cc(-n2cc(CCO)cn2)ccc1NC(C)=O` was tested, and the “Percent Effect” value was 12.75%. In the case of `CCn1cc(CN2C[C@@H]3CCCN3C[C@H]2CCSC)c(C)n1`, the “Percent Effect” value is reported as -15.91%. `Cc1cnc(CN(Cc2ccccc2)CC(O)c2cccs2)cn1` (stereo not drawn) was tested, and the “Percent Effect” value was -16.83%. `O=C(Nc1ccc(Br)cc1F)c1ccc(N2CCOCC2)nn1` was tested, and the “Percent Effect” value was -1.334%. With `COCC1c2c(cnn2C)CCN1Cc1ccsc1` (stereo not drawn) the “Percent Effect” value was 24.96%. In the case of `CCOC(=O)C1=NOC(Cc2cc(OC)c3c(c2)OCO3)C1` (stereo not drawn), the “Percent Effect” value is reported as 94.96%. `O=C1NC[C@]2(CC[C@@H](C(=O)N3CCCC(O)C3)CC2)Oc2ccccc21` (stereo partly drawn) was tested, and the “Percent Effect” value was -1.738%. In the case of `Cc1cccc(CN2Cc3ccnn3CC(COCC3CC3)C2)n1.O=C(O)C(F)(F)F` (stereo not drawn), the “Percent Effect” value is reported as 10.51%. `C=C/C=c1\c(=C/C)oc2c(NCc3ccccc3)nc(C)nc12` was tested, and the “Percent Effect” value was 70.49%. With `COc1nsc2nc(C3CCCN3c3ncccn3)ccc12` (stereo not drawn) the “Percent Effect” value was 56.9%. For `CCNC(=O)C1CCN(c2nccc(C3CCCC3)n2)C1` (stereo not drawn), the “Percent Effect” value was 13%. With `CC(C)CCc1n[nH]c(C(=O)O)c1I` the “Percent Effect” value was 42.63%. With `Cc1ccc(OCCN2CCC(c3nc(C)n4c(C)csc34)CC2)cc1` the “Percent Effect” value was 54.47%. In the case of `O=C(NCCO)Nc1cnc2cc(Cl)ccc2c1O`, the “Percent Effect” value is reported as 103.7%. With `Cc1cc(C)nc(N2CCC(Cn3cc(C(=O)N(C)C)cn3)CC2)n1` the “Percent Effect” value was 9.732%. With `CC(C)NC(=O)[C@H]1CN(Cc2ccccc2)C[C@@H]1C(=O)c1ccccc1` the “Percent Effect” value was 38.41%. `Nc1cc(-c2nccnc2N2CCCC2)c2cc[nH]c2n1` was tested, and the “Percent Effect” value was -1.136%. With `CC1Cc2ccccc2N1Cc1occc1C(=O)NCC(=O)N(C)C` (stereo not drawn) the “Percent Effect” value was 0.4209%. In the case of `O=C(c1cc(C2CC2)[nH]n1)N1CCN(Cc2ccc(Cl)cc2)CC1`, the “Percent Effect” value is reported as -11.68%. For `Cc1ccn(-c2ccccc2NCc2cccnc2)n1`, the “Percent Effect” value was -17.76%. In the case of `O=C(Nc1cccs1)N1CC(c2nc(C3CC3)no2)C1`, the “Percent Effect” value is reported as 107.8%. For `Cc1cc(C)n(C2CN(Cc3nc4cc(Cl)ccc4n3C)C2)n1`, the “Percent Effect” value was -28.71%. With `CCN1CCCc2cc(CN3CCc4c(nc(C)[nH]c4=O)C3)ccc21` the “Percent Effect” value was 3.807%. In the case of `Cc1ccc(C(=O)CC(SC2CCCCC2)C(=O)O)cc1` (stereo not drawn), the “Percent Effect” value is reported as 44.78%. In the case of `COc1ccccc1CN(Cc1cccs1)S(=O)(=O)N(C)C(C)C`, the “Percent Effect” value is reported as 41.56%. With `O=c1[nH]c(CN2CCN(CC(F)(F)F)CC2)nc2ccccc12` the “Percent Effect” value was 9.356%. `COc1ccc(OC)c(CN(Cc2ccco2)Cc2[nH]cnc2C)c1.O=C(O)CC(O)(CC(=O)O)C(=O)O` was tested, and the “Percent Effect” value was 50.25%. In the case of `Cc1cc(C)nc(Nc2nccnc2C2CCCN(C(CO)CO)C2)n1` (stereo not drawn), the “Percent Effect” value is reported as 36.66%. `O=C(NCCc1ccccc1)NCC(O)c1cccs1` (stereo not drawn) was tested, and the “Percent Effect” value was 16.84%. `OCCNc1nc(NCCc2ccccc2)nc2nccnc12` was tested, and the “Percent Effect” value was 11.82%. For `CC(NC(=O)N1CCN(c2cccs2)CC1)c1ccncc1` (stereo not drawn), the “Percent Effect” value was 62.51%. For `CCCc1ccc(CN2CCC3(CCC(=O)N(CCO)C3)CC2)o1`, the “Percent Effect” value was 9.804%. With `Cc1nnc(C(C)N2CCCN(Cc3ccc(F)cc3)CC2)o1` (stereo not drawn) the “Percent Effect” value was 8.155%. For `CC(C)c1nc(C2CCCN2CCc2ccncc2)no1` (stereo not drawn), the “Percent Effect” value was -12.21%. With `COC(=O)[C@H](C)NC(=O)CSCc1nc2sc(C(C)C)cc2c(=O)[nH]1` the “Percent Effect” value was 57.77%. `NC(=O)C1CCCN1C(=O)c1cc(C2CC2)nc2ccc(F)cc12` (stereo not drawn) was tested, and the “Percent Effect” value was -27.79%. `CN1C(=O)COc2cc(NC(=O)CCc3nc4cccnc4[nH]3)ccc21` was tested, and the “Percent Effect” value was 11.88%. `CNC(=O)C1CCCN(C(=O)c2cncs2)C1` (stereo not drawn) was tested, and the “Percent Effect” value was 43.16%. With `O=C(Nc1cccc(CN2CCC(CO)CC2)c1)c1cc(Cl)c[nH]1` the “Percent Effect” value was -16.48%. In the case of `CC(C)Sc1ccc(C(C)Nc2nc3c(cnn3C)c(=O)[nH]2)cc1` (stereo not drawn), the “Percent Effect” value is reported as 64.6%. With `Cc1ccc(NC2CCN(C(=O)CCc3ccco3)CC2)nn1` the “Percent Effect” value was 9.645%. For `CC(=O)NCc1ccc(-c2ccccc2C(=O)O)cn1`, the “Percent Effect” value was 56.71%. `N#Cc1ccc(N2CCC3(CC2)CC(OCc2cccnc2)CO3)cc1.O=C(O)C(F)(F)F` (stereo not drawn) was tested, and the “Percent Effect” value was 25.8%. For `CC(=O)c1c(C)nn(CC(=O)Nc2ccc(F)cc2)c1C`, the “Percent Effect” value was -30.72%. With `O=C(O)CC(CC(=O)N(Cc1ccsc1)C1CC1)c1cccs1` (stereo not drawn) the “Percent Effect” value was 15.88%. For `CCN(CC(C)C#N)C(=O)CNc1cc(Cl)ccc1C(N)=O` (stereo not drawn), the “Percent Effect” value was -0.05585%. With `CCCC(=O)NCCc1cc(NC)nc(-c2ccccn2)n1` the “Percent Effect” value was 8.218%. `CC(=O)N1CCC(C(=O)N2CCC2c2nc(-c3ccc(C)s3)no2)CC1` (stereo not drawn) was tested, and the “Percent Effect” value was -6.67%. In the case of `CC(C)c1nc(C2CCCN2CCc2ccccn2)no1` (stereo not drawn), the “Percent Effect” value is reported as -3.374%. With `Cc1nc[nH]c1CN1CCN(C(=O)C2(C)CC2)[C@H]2CS(=O)(=O)C[C@H]21` the “Percent Effect” value was 10.63%. In the case of `CC[C@H]1N(CC2CCC2)CCC[C@]12CCC(=O)N2Cc1ccncc1.O=C(O)C(F)(F)F.O=C(O)C(F)(F)F`, the “Percent Effect” value is reported as 23.16%. In the case of `CCc1c(C(=O)Nc2ccc(F)c(C(=O)NC)c2)cnn1CC(C)C`, the “Percent Effect” value is reported as 23.68%. With `COc1ccc(CNC(C)c2ccc(Cl)cc2)c(OC)c1OC` (stereo not drawn) the “Percent Effect” value was 4.187%. `COc1ccc(OCc2cc(C(=O)N3C[C@@H](C)O[C@@H](C)C3)n[nH]2)c(Cl)c1` was tested, and the “Percent Effect” value was 4.963%. With `COCCC(=O)N1Cc2nc3c(C)c(-c4cccs4)nn3c(O)c2C1` the “Percent Effect” value was 39.74%. With `COc1ccccc1OC1CN(C(=O)c2ccc(C(C)=O)s2)C1` the “Percent Effect” value was -4.28%. `CCOc1ccc(NC(=O)NCCCN(C)S(C)(=O)=O)cc1C` was tested, and the “Percent Effect” value was 30.17%. In the case of `COCCN1CC2(CCN(C(=O)c3ccno3)CC2)c2ccccc21.O=C(O)C(F)(F)F`, the “Percent Effect” value is reported as -25.4%.
